Bioassay records (PubChem)
Hits are enriched below; roughly 9.2% of the tested compounds scored in any of these assays.
NPC1 prom act – activators of NPC1 promoter; Huh7 NPC1 promoter luciferase reporter, 24 h; Potency, µM (top dose mostly 9.22 µM), for the others: at the top dose activation, usual class: activators; 320,000 compounds, 2.4% hits; AID 485313; also: % of control where 0% means no effect; nearly all actives have a fitted effect of over 60% in size
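Cells: Huh7 expressing luciferase under the NPC1 promoter, 1500/well. Seeded 2 h, compound added, incubated 24 h at 37 °C. Luciferase reagent, 10 min ambient, then luminescence.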
FLuc counter – inhibits or activates purified firefly luciferase, miR-21 counter-screen | Potency, µM (doses to about 57.5 µM), for the others: at the highest dose activity change, negative = inhibition, usual class: inhibitors | 360,000 compounds, 6.9% hits | purified FLuc, Km substrates, luminescence inhibition | P08659 | AID 588342;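 also: plate controls were vehicle for no effect and reference inhibitor for full effect; nearly all actives have a fitted effect of over 55% in size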
Target sequence (P08659 whole entry, looked up): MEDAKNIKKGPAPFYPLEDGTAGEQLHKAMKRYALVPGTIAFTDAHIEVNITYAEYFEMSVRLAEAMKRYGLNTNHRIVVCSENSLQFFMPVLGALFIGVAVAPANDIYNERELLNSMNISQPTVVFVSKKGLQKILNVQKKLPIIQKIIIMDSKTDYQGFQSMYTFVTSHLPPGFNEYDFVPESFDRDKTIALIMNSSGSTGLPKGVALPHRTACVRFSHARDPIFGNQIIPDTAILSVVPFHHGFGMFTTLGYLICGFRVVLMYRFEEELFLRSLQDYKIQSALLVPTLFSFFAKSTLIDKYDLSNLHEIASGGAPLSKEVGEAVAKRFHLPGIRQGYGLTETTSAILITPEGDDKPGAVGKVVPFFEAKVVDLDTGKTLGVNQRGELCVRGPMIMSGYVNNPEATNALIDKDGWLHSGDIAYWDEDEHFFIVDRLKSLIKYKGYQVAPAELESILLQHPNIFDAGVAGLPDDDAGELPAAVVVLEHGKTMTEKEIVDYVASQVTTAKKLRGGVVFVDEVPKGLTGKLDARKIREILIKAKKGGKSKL
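Purified P. pyralis luciferase (10nM final) with 10uM D-luciferin and 10uM ATP (Km levels) in 50mM Tris acetate pH 7.5, 10mM Mg acetate, 0.01% Tween-20, 0.05% BSA; qHTS 6-point titration, ~60 µM downward; luminescence read.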
Rab9 prom act – activators of Rab9 promoter; 320,000 compounds, 2.8% hits; Huh7 Rab9 promoter-luciferase reporter, luminescence, 24 h; AID 485297; Potency, µM (titrated, usually from 9.22 µM), inactives show at the highest dose activation, negative = inhibition, hits mostly activators; also: % of control where 0% means no effect; nearly all actives have a fitted effect of over 60% in size
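Huh7 cells stably carrying Rab9 promoter–luciferase reporter, plated 1500 cells/well, compound added after 2 h and incubated 24 h at 37 °C; luciferase luminescence then read after 10 min with detection reagent.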
SMN2 splice up – enhancers of SMN2 splice variant expression. HEK293 SMN2-luciferase splicing reporter, luminescence, 30-36 h. Potency, µM (series often up to 46.1 µM), for the others: at the highest dose activity change, positive = activation, hits mostly activators. 210,000 compounds, 2.8% hits; also: % of control where 0% means no effect; nearly all actives have a fitted effect of over 55% in size
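HEK293 cells carry an SMN2 minigene-luciferase reporter in which exon 7 inclusion puts luciferase in frame. Cells were seeded at 2000 cells/well, attached for 10-12 hours, then exposed to compounds for 30-36 hours at 37C before ONE-Glo luminescence.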
ELG1 DNA repair – ELG1-dependent DNA repair inhibition | HEK293T ELG1-luciferase reporter, luminescence, 16 h; DNA damage induced by 5-fluorouridine | Potency, µM (series often up to 46.1 µM), inactives show top-dose activity change, negative = inhibition, hits mostly inhibitors | 330,000 compounds, 2.3% hits; also: % is scaled to controls: 0 for no effect and ±100 for the full control effect; nearly all actives have a fitted effect of over 55% in size
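Quantitative HTS, concentration-response format. 2,000 cells/well co-treated with 5-fluorouridine and compound, 16 hr in 5% CO2 at 37 °C; ONE-Glo luminescence read after 30 min.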
ELG1 genotox – inducers of genotoxicity in HEK293T ELG1-luciferase cells; HEK293T ELG1-luciferase reporter, luminescence, 16 h; Potency, µM (titrated, usually from 46 µM), inactives show top-dose activity change, positive = activation, usual class: activators; 330,000 compounds, 1.3% hits; AID 504466; also: % of control where 0% means no effect; nearly all actives have a fitted effect of over 60% in size
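16 hr compound incubation (37 °C, 5% CO2) of HEK293T cells carrying luciferase-tagged ELG1; luciferase then measured by ONE-Glo luminescence after 30 min at RT.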
Active calls of the source: *; ? = inconclusive; . = no result shown; [ ] = another dose, or the depositor's remark. Calls follow the shape of the dose curve; as a rule, active = well fitted curve in the direction sought with a large enough effect; inconclusive = small, poorly fitted or top-dose-only effect, or another doubt; inactive = no such curve, though single readings can be large; an effect the other way counts as inactive or inconclusive. Potency is read from the fitted curve at half-maximal effect.

SMILES | NPC1 prom act | FLuc counter | Rab9 prom act | SMN2 splice up | ELG1 DNA repair | ELG1 genotox
COc1c(OC(C)=O)ccc(/C=N\NC(=O)c2ccc(Br)cc2)c1[N+](=O)[O-] | -3% | 2% | -2% | . | ? | -4%
Cc1nn(-c2nc3ccccc3s2)c(N)c1-c1ccc(Cl)cc1 | ? | 3µM* | ? | 11µM* | ? | ?
O=c1oc2ccccc2nc1/C=C(\O)c1ccc(Br)cc1 | 9% | 24µM* | 12% | . | ? | 0%
C=CCN1c2ccccc2[C@]23C[C@@H](C(=O)OC)N(S(=O)(=O)c4ccc(Br)cc4)C2=NC(C(=O)OC)=C(C(=O)OC)[C@H]13 | . | . | . | -1%[9.22 µM] | . | .
Cc1cccc(NS(=O)(=O)c2ccc(C(=O)NCC(c3ccco3)N3CCCCC3)cc2)c1C (stereo not given) | -6% | 9% | -11% | . | -17% | -8%
C=C(NC(=O)C(=C)NC(=O)c1csc(C2=NC3c4csc(n4)C4NC(=O)c5csc(n5)C([C@@](C)(O)C(C)O)NC(=O)C5CSC(=N5)/C(=C\C)NC(=O)C(C(C)O)NC(=O)c5csc(n5)[C@]3(CC2)NC(=O)C(C)NC(=O)C(=C)NC(=O)C(C)NC(=O)C(C(C)CC)NC2C=Cc3c(C(C)O)cc(nc3C2O)C(=O)OC4C)n1)C(N)=O (stereo not given in full) | -33% | 2% | -42% | . | 5.2µM* | ?
Cc1ccc(CN(C(=O)c2ccccc2[N+](=O)[O-])C2CCS(=O)(=O)C2)o1 (stereo not given) | 1% | 2% | 2% | . | ? | 2%
CCOC(=O)CNC(=O)c1ccc(OCC(F)(F)F)cc1 | ? | ? | 2µM* | 13µM* | ? | 11%
Cc1coc2cc3oc(=O)c(CCC(=O)N[C@@H](CCCNC(N)=O)C(=O)O)c(C)c3cc12 | 1% | 2% | 5% | . | 0% | -1%
Cc1cccc2[nH]c3c(N4CC=C(c5ccc(F)cc5)CC4)ncnc3c12 | -6% | -12% | -5% | . | 12µM* | -12%
CCOc1ccc(NC(=O)c2ccccn2)cc1 | ? | 0.48µM* | 0.13µM* | 0.79µM* | ? | ?
COC(=O)c1c(C)[nH]c(C(=O)OCc2csc(CC(=O)Nc3ccccc3C)n2)c1C | . | . | . | . | 8.2µM* | 0%
CC(NC(=O)CSc1n[nH]c(N)n1)c1ccccc1 (stereo not given) | -1% | 5% | -2% | . | 7% | 4%
O=C(Nc1nccs1)c1ccc(F)c(S(=O)(=O)N2CCOCC2)c1 | 1% | -2% | -1% | . | -29% | -10%
CC(C)(C)OC(=O)NCCCC[C@H](NC(=O)c1nc[nH]c1C(=O)N[C@@H](CCCCNC(=O)OC(C)(C)C)C(=O)OC(C)(C)C)C(=O)OC(C)(C)C | -7% | 3% | -17% | . | 9.2µM* | -14%
COc1ccc(Cc2nnc(Nc3ccc4c(c3)OCCO4)[nH]c2=O)cc1 | -2% | -5% | -5% | -15% | -4% | -2%
COc1ccc(-n2cc(-c3ccccc3)nc2SC)cc1 | ? | 13µM* | ? | 20µM* | ? | ?
O=C(/C=C/c1ccc([N+](=O)[O-])cc1)NCc1cccs1 | -3% | ? | 0% | -34% | ? | 3%
O=C(N/N=C/c1ccccn1)c1cc(Br)ccc1O | -1% | 15µM* | 7% | . | 14% | ?
Cc1ccc(NC(=O)c2ccn(C)n2)c(Br)c1 | ? | 6µM* | 3.2µM* | 2µM* | ? | 5.2µM*
CCn1c(/N=C/c2ccc(OC)cc2O)nc2ccccc21 | 0% | 0.95µM* | 9% | . | 2% | 1%
O=C(NC12CC3CC(CC(C3)C1)C2)c1ccc(-c2cccc(Cl)c2)o1 | 2.8µM* | 2.4µM* | 0.89µM* | -33% | ? | ?
Cc1ccccc1NC(=O)C(NC1CCCCC1)C(C)C (stereo not given) | -3% | 0% | -8% | . | 2% | -1%
CS(=O)(=O)Nc1ccc(-c2nc3ccccc3s2)cc1 | . | 1.1µM* | . | . | . | .
O=C1/C(=C\c2cc(Br)cc(Br)c2O)SC(=S)N1Cc1ccccc1 | -1% | ? | -1% | . | 23µM* | -18%
SMILES | NPC1 prom act | FLuc counter | Rab9 prom act | SMN2 splice up | ELG1 DNA repair | ELG1 genotox
Cc1cc(=O)[nH]c(N/N=C/C=C/c2ccccc2)n1 | 0% | -10% | -1% | -8% | 2% | -1%
COc1cccc2cc(S(=O)(=O)c3ccc(F)c(C)c3)c(=O)oc12 | . | 1% | . | -5% | . | .
Cc1cc(C)c2c(CC(=O)Nc3ccc(S(=O)(=O)Nc4ncccn4)cc3)coc2c1 | . | ? | . | 1% | . | .
O=C(Cn1cnc2c(cnn2-c2ccccc2)c1=O)OCc1ccccc1 | 23% | 11µM* | 4µM* | 8% | ? | 7%
COc1cc(/C=C(/Sc2nnc(-c3ccc(F)cc3)o2)C(=O)O)ccc1OC(F)F | -7% | -11% | -3% | -5% | -3% | 0%
O=c1cc(N=Nc2ccc(Cl)cc2)[nH]c(=O)[nH]1 | -28% | -14% | -50% | . | 23µM* | -16%
Cc1ccc(NC(=O)Cn2c(C)cc(C)c(C#N)c2=O)cc1F | . | -2% | . | . | . | .
O=C(c1ccc2c(c1)OCO2)N(c1ccc(Br)cc1)C1C=CS(=O)(=O)C1 (stereo not given) | 1% | -1% | 0% | . | 2% | -6%
COc1cc(NC(=S)NCCc2ccc(S(N)(=O)=O)cc2)c(OC)cc1Cl | -5% | 4% | 12% | -11% | -21% | -9%
CCN(CC)c1nn2c(=O)c(C(=O)NCCc3cccc(C)c3)cnc2s1 | . | -14% | . | . | . | .
C=CCn1c(=NC(=O)c2sc3ccccc3c2Cl)sc2cc(S(N)(=O)=O)ccc21 | -3% | -1% | -6% | -19% | 9% | 16%
COc1ccc(Cc2nnc(-c3ccc(F)cc3)o2)cc1OC | -1% | -1% | 1% | -45% | 7% | ?
CCC(NC(=O)c1ccccc1NC(=O)c1ccc(OC)cc1)C(=O)N1CCCC1 (stereo not given) | 21% | 17µM* | 24% | ? | ? | 13%
O=c1c2c(nc3cc(-c4ccccc4Cl)[nH]n13)CCS2 | ? | 8.5µM* | 3.5µM* | 16µM* | ? | ?
CCC(C)NC(=O)CCCN1C(=O)CCn2nc(-c3cccn3C)cc21 (stereo not given) | . | 0% | . | . | . | .
CCOC(=O)C1CC(c2ccccc2)=NNC1=O (stereo not given) | -8% | 3% | ? | 2% | 11% | 0%
COc1ccc(-c2cc(CNS(=O)(=O)c3ccc(NC(C)=O)cc3)on2)cc1 | 0% | -1% | 1% | . | -7% | -4%
Cc1ccc(OCC(=O)N/N=C/c2cccn2C)cc1C | 0% | ? | 5% | . | 4% | -1%
COc1ccccc1N1CCN(C2CCCN(C(=O)c3ccccn3)C2)CC1 (stereo not given) | 3% | 1% | 1% | . | 0% | -2%
CCc1ccc2oc(C(=O)Nc3ccccc3C(=O)OC)cc(=O)c2c1 | . | -2% | . | -8% | . | .
CCn1cc(CN2CCCC(C(=O)Nc3cccc(-n4cccn4)c3)C2)c(C)n1 (stereo not given) | -1% | 0% | 6% | . | -3% | -4%
COc1ccc(/C=C/c2nc3ccccc3n2Cc2ccccc2OC)cc1 | 3.2µM* | 0.85µM* | ? | 7.9µM* | ? | ?
CCCCOc1ccc(CSCCN)cc1Cl | -21% | 12µM* | -20% | . | ? | ?
O=C(Nc1ccc2oc(-c3ccccc3F)nc2c1)c1ncn[nH]1 | 0.35µM* | 2.1µM* | 0.5µM* | 14µM* | ? | ?
